Some test systems named below: SK-MEL-2 melanoma; EKVX NSCLC; SN12C renal; UO-31 renal; TK-10 renal; ACHN renal; CAKI-1 renal; A498 renal; CCRF-CEM leukemia; MOLT-4 leukemia; SR leukemia; RPMI-8226 leukemia; OVCAR-8 ovarian; OVCAR-5 ovarian; OVCAR-4 ovarian; SK-OV-3 ovarian; IGROV1 ovarian; OVCAR-3 ovarian; HS 578T breast; NCI/ADR-RES ovarian.
Assay in all cases: NCI-60 one-dose screen, 48 h (100 = growth as untreated, 0 = no growth, -100 = all killed)
Common to all, as to settings: 10 µM unless noted

SMILES strings stand for the structures. This is part of a sample that, as a whole, favours compounds with a hit. Of some 83,000 tested, about 20% had one in any assay.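 Cell lines were cultured in 96-well plates, exposed to a single compound concentration, and assessed for percent growth 48 hours later.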 Unmarked numbers belong to inactive results. Activity calls are given as the source filed them. How the source made its calls: active means growth percent below 10; inactive means the rest.

With `CCN1CCN(C(=O)[C@]23CC[C@@H](C)[C@H](C)[C@@H]2C2=CC[C@@H]4[C@@]5(C)C/C(=C/c6cccnc6)C(=O)C(C)(C)[C@@H]5CC[C@@]4(C)[C@]2(C)CC3)CC1`, the growth is 28.3% in the assay with SK-MEL-2 melanoma; 41.5% in the assay on EKVX NSCLC; 29.6% in the assay on SN12C renal; 10.5% with UO-31 renal; 43.1% in the assay with TK-10 renal; 20.7% in the assay with ACHN renal. The growth with CAKI-1 renal is 39.8%; in the assay with A498 renal, 43.8%; with CCRF-CEM leukemia, 8.77% (active); with MOLT-4 leukemia, 2.7% (active); in the assay with SR leukemia it was -4.44% (active); in the assay with RPMI-8226 leukemia, -15.2% (active). Also, the growth in the assay on OVCAR-8 ovarian is 32.6%; in the assay with OVCAR-5 ovarian it was 56.7%; in the assay on OVCAR-4 ovarian, 26.7%; with SK-OV-3 ovarian it was 54.3%; with IGROV1 ovarian, 50.9%; with OVCAR-3 ovarian, 25.9%. The growth in the assay with HS 578T breast is 25.2%; with NCI/ADR-RES ovarian, 26.7%.
Turning to `Cc1cccc2c1C[C@@]1(C2=O)C(c2ccc(C(C)(C)C)cc2)=NOS1=O` (some centres undefined), the growth with SK-MEL-2 melanoma is 93.1%; in the assay with EKVX NSCLC it was 79.2%; in the assay on SN12C renal, 92.3%; with UO-31 renal, 77.1%; with TK-10 renal, 158%; in the assay on ACHN renal, 108%. In addition, the growth was 94.2% with CAKI-1 renal; 77.1% in the assay on A498 renal; 83.6% with CCRF-CEM leukemia; 80.1% with MOLT-4 leukemia; 71% in the assay with SR leukemia; 69.4% in the assay on RPMI-8226 leukemia. The growth in the assay with OVCAR-8 ovarian was 89.2%; in the assay on OVCAR-5 ovarian it was 112%; in the assay on OVCAR-4 ovarian it was 86.3%; in the assay on SK-OV-3 ovarian, 98.4%; in the assay on IGROV1 ovarian, 64.5%; in the assay with OVCAR-3 ovarian, 92.1%. The growth in the assay on HS 578T breast was 87.2%; in the assay on NCI/ADR-RES ovarian it was 86%.
On to `COc1ccc2c(c1)CCc1[nH]nc(-c3cc(OC)c(OC)c(OC)c3)c1-2`, for which the growth in the assay on SK-MEL-2 melanoma is 31.1%; in the assay with EKVX NSCLC, 33.7%; in the assay with SN12C renal, 31.9%; in the assay with UO-31 renal it was 13.8%; in the assay with TK-10 renal it was 50.1%; in the assay with ACHN renal, 25.4%. The growth in the assay on CAKI-1 renal is 26%; in the assay with A498 renal, -9.65% (active); in the assay on CCRF-CEM leukemia it was 0.932% (active); in the assay with MOLT-4 leukemia, 9.32% (active); with SR leukemia it was -26.2% (active); in the assay on RPMI-8226 leukemia, 22.3%. Besides, the growth is 7.98% (active) in the assay with OVCAR-8 ovarian; 56% in the assay with OVCAR-5 ovarian; -7.59% (active) in the assay on SK-OV-3 ovarian; 25.5% with IGROV1 ovarian; 1.01% (active) in the assay with OVCAR-3 ovarian; 23% in the assay on HS 578T breast. For the same molecule, the growth with NCI/ADR-RES ovarian is 0.961% (active).
Regarding `C=CC(=O)Nc1ccc(Oc2nccc(Nc3nnc(-c4ccc(C)cc4)s3)n2)cc1`, the growth in the assay with SK-MEL-2 melanoma was 79.4%; in the assay with EKVX NSCLC, 103%; in the assay on SN12C renal, 84%; with UO-31 renal it was 55.7%; in the assay with TK-10 renal, 135%; in the assay with ACHN renal, 68.5%. In addition, the growth was 41.1% with CAKI-1 renal; 83.3% in the assay on A498 renal; 50.5% in the assay with CCRF-CEM leukemia; 68.6% in the assay with MOLT-4 leukemia; 36.2% in the assay on SR leukemia; 61.8% with RPMI-8226 leukemia. The growth is 81.4% in the assay with OVCAR-8 ovarian; 105% in the assay on OVCAR-5 ovarian; 99% in the assay with OVCAR-4 ovarian; 78% in the assay on SK-OV-3 ovarian; 62.5% in the assay on IGROV1 ovarian; 43% in the assay with OVCAR-3 ovarian. Moreover, the growth with HS 578T breast is 67.4%; with NCI/ADR-RES ovarian, 59.1%.
As for `Cc1ccc(-c2nc(-c3cn(C)c4ncccc34)cs2)cc1`, the growth is -14.6% [100 µM] (active) in the assay on SK-MEL-2 melanoma; -13.5% [100 µM] (active) with EKVX NSCLC; -13.1% [100 µM] (active) in the assay with SN12C renal; 14.8% [100 µM] with UO-31 renal; -60% [100 µM] (active) with TK-10 renal; 6.72% [100 µM] (active) in the assay with ACHN renal. The growth with CAKI-1 renal is -22.9% [100 µM] (active); in the assay with A498 renal it was -3.41% [100 µM] (active); with CCRF-CEM leukemia, -4.89% [100 µM] (active); with MOLT-4 leukemia, 17.3% [100 µM]; with SR leukemia, 3.67% [100 µM] (active); in the assay with RPMI-8226 leukemia it was -7.33% [100 µM] (active). The growth in the assay on OVCAR-8 ovarian is -3.32% [100 µM] (active); in the assay with OVCAR-5 ovarian it was -5.34% [100 µM] (active); with OVCAR-4 ovarian, -21.5% [100 µM] (active); with SK-OV-3 ovarian, -33.7% [100 µM] (active); in the assay with IGROV1 ovarian, -0.0952% [100 µM] (active); with OVCAR-3 ovarian, -28.5% [100 µM] (active). In addition, the growth was 13.7% [100 µM] in the assay with HS 578T breast and -24.9% [100 µM] (active) in the assay with NCI/ADR-RES ovarian.
In the case of `COc1ccc(/C=C/c2c(C(=O)/C=C/c3ccccc3)c(C)nc3ccccc23)cc1`, the growth was 14.2% in the assay with SK-MEL-2 melanoma; 41% in the assay with EKVX NSCLC; 23.6% in the assay on SN12C renal; -7.16% (active) in the assay with UO-31 renal; 25.1% in the assay with TK-10 renal; 7.53% (active) in the assay on ACHN renal. The growth in the assay on CAKI-1 renal is 20.9%; in the assay with A498 renal, 46.6%; in the assay on CCRF-CEM leukemia it was 7.45% (active); in the assay on MOLT-4 leukemia, 6.35% (active); in the assay on SR leukemia it was 10.7%; with RPMI-8226 leukemia, 0.598% (active). Also, the growth with OVCAR-8 ovarian was 0.97% (active); in the assay on OVCAR-5 ovarian it was -29.3% (active); in the assay with OVCAR-4 ovarian, 37.2%; in the assay with SK-OV-3 ovarian, 63.6%; with IGROV1 ovarian, 6.06% (active); with OVCAR-3 ovarian, -22.4% (active). The figures for the growth in the assay on HS 578T breast and in the assay with NCI/ADR-RES ovarian were 38.2% and 3.63% (active), respectively.
Turning to `O=C(CCCCCNC(=O)c1cc(=O)c(O)co1)Nc1ccccc1`, the growth was 105% in the assay on SK-MEL-2 melanoma; 98.1% in the assay with EKVX NSCLC; 110% in the assay on SN12C renal; 83.9% with UO-31 renal; 93.6% in the assay with TK-10 renal; 102% with ACHN renal. In addition, the growth in the assay on CAKI-1 renal was 95.3%; in the assay with A498 renal it was 96%; in the assay on CCRF-CEM leukemia it was 95.1%; with MOLT-4 leukemia, 106%; in the assay with SR leukemia, 101%; with RPMI-8226 leukemia it was 95.7%. For the same molecule, the growth in the assay on OVCAR-8 ovarian is 104%; with OVCAR-5 ovarian it was 102%; in the assay on OVCAR-4 ovarian, 110%; in the assay with SK-OV-3 ovarian, 118%; in the assay with IGROV1 ovarian it was 106%; in the assay with OVCAR-3 ovarian, 109%. The values for the growth in the assay on HS 578T breast and in the assay on NCI/ADR-RES ovarian were 108% and 102%, respectively.
